In the library only some 5.9% were active in any assay of this set; here they are far more common.
GLP1R inv ag = acts as inverse agonist at human GLP-1 receptor | Potency, µM (titrated, usually from 38.3 µM), for inactives: top-dose activity change, negative = inhibition, most hits filed as inhibitors | P43220 | HEK293 GLP-1R CRE-luciferase, luminescence, 24 h; GLP-1R form is constitutively active | 410,000 compounds, 1.6% hits; also: % is scaled to controls: 0 for no effect and ±100 for the full control effect; nearly all actives have a fitted effect of over 55% in size
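Cells are plated, allowed 12 hours at 37 deg C, then treated with compounds for 24 hr before luciferase detection reagent is added and luminescence is read after 12 min at room temperature. The HEK293 line carries constitutively active GLP-1R with a cAMP-responsive reporter.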
GLP1R cytotox = cytotoxic in the GLP-1 receptor inverse agonist counter-screen. HEK293 cAMP-luciferase reporter cells, luminescence, 24 h. 410,000 compounds, 0.13% hits. Potency, µM (titrated, usually from 38.3 µM), for the others: at the highest dose activity change, negative = inhibition, most hits filed as inhibitors;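 also: loss of luciferase light is scored as toxicity; % is scaled to controls: 0 for no effect and ±100 for the full control effect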
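Luminescence readout: signal drop marks cytotoxicity. Plated cells grew 12 h at 37 °C, 5% CO2, received 23 nL compound for 24 h, then got luciferase reagent, read after 12 min at RT.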
VP16 counter = inhibits Gal4-VP16 luciferase reporter, ROR gamma counter-screen | 310,000 compounds, 3.5% hits | Potency, µM (series often up to 53.6 µM), inactives show top-dose activity, negative = inhibition, usual class: inhibitors | Drosophila S2 Gal4-VP16 UAS-luciferase, luminescence, 20 h | AID 2546;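 also: Gal4-VP16 expression switched on by copper sulfate through the metallothionein promoter; % is scaled to controls: 0 for no effect and ±100 for the full control effect; nearly all actives have a fitted effect of over 50% in size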
GLP1R ag = GLP-1 receptor (human) agonism | P43220 | HEK293 GLP-1R CRE-luciferase, luminescence, 4-6 h; cells express a hypersensitive GLP-1R form | Potency, µM (series often up to 45.6 µM), for the others: top-dose activation, actives largely listed as activators | 380,000 compounds, 0.007% hits | AID 624172; also: % of control where 0% means no effect
RORg inh = ROR gamma (mouse) transcription inhibition; P51450; Drosophila S2 Gal4-RORgamma UAS-luciferase reporter, 20 h; Potency, µM (top dose mostly 53.6 µM), without a hit: at the highest dose activity change, negative = inhibition, most hits filed as inhibitors; 310,000 compounds, 5.4% hits; AID 2551; also: % is scaled to controls: 0 for no effect and ±100 for the full control effect; nearly all actives have a fitted effect of over 60% in size
Target sequence (P51450 whole entry, looked up, the tested form may be a part): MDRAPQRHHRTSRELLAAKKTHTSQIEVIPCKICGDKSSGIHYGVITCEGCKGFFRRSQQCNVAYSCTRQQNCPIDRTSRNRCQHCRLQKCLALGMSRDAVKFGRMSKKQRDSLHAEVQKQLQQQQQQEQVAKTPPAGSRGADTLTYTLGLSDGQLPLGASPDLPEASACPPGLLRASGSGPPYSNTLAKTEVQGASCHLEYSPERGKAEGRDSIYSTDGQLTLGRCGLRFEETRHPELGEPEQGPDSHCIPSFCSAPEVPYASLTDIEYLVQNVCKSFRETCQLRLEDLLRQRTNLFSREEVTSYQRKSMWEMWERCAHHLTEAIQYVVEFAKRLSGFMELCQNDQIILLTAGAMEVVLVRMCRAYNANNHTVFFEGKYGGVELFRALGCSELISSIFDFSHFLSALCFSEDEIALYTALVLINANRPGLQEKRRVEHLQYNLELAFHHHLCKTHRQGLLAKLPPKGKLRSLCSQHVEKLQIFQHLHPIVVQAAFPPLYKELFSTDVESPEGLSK
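Stably transfected Drosophila Schneider cells are the test system, with ROR gamma fused to Gal4 and luciferase under UAS control; luminescence is read after 20 hr of 700 uM copper sulfate induction at ambient temperature.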
* marks the source's active call; other numbers are inactive results; i = inactive; ? = inconclusive; . = not tested or not shown; ! = not active in a repeat; [ ] = remark or other dose. Calls follow the shape of the dose curve; as a rule, active = well fitted curve in the direction sought with a large enough effect; inconclusive = small, poorly fitted or top-dose-only effect, or another doubt; inactive = no such curve, though single readings can be large; an effect the other way counts as inactive or inconclusive. Potency is read from the fitted curve at half-maximal effect.

SMILES | GLP1R inv ag | GLP1R cytotox | VP16 counter | GLP1R ag | RORg inh
Cc1ccc(Cn2c(C(=O)NCc3ccccc3Cl)cc3sccc32)cc1 | 3% | 11% | . | -7% | .
CC(C)c1c(C(=O)N/N=C/c2ccc3c(c2)OCO3)nnn1-c1nonc1N | -28% | -1% | 0% | 6% | 24%
CC1CCCC(NC(=O)CCCCCn2c(=S)[nH]c3ccsc3c2=O)C1C (centres undefined) | 15% | -2% | . | -1% | .
Cc1cccc(NC(=S)NC(C)(C)CC(C)(C)C)c1 | 10µM* | ? | 8.9µM* | 22% | 2.2µM*
CCCC(=O)NC(=S)Nc1ccccc1C(=O)OC | 2% | 11% | ? | 30% | 16µM*
CCCc1ccc2oc(C(=O)N(Cc3nccn3C)C(C)C)c(C)c2c1 | ? | 1% | -3% | 1% | 11µM*
CCc1ccccc1NC(=S)N1CCN(c2cccc(OC)c2)CC1 | -28% | 7% | ? | -3% | 10µM*
CCN(CC)S(=O)(=O)c1ccc(C(=O)Nc2ncn(Cc3ccccc3)n2)cc1 | 5% | 7% | -3% | 2% | -42%
CC1(C)CC[C@]2(C(=O)O)C(O)C[C@@]3(C)C(=CCC4[C@@]5(C)CCC(O)C(C)(C)C5CC[C@@]43C)C2C1 (some centres undefined) | . | . | -29% | . | 1.4µM*
COC(=O)c1cc(C(=O)Nc2nnc(CC(C)C)s2)cc([N+](=O)[O-])c1 | 6% | 0%[1.53 µM] | 22µM* | -3% | 13µM*
Cn1c(=O)c(-c2cc(F)cc(F)c2)nc2cnc(Nc3ccccc3)nc21 | . | . | ? | . | 10µM*
Cc1oc(-c2cccc(C(F)(F)F)c2)nc1CN1CCOCC1 | -3% | 0% | 5µM* | 25% | 0.79µM*
CC1CCCC(C)N1CCCNC(=O)c1ccc2c(c1)NC(=O)c1ccccc1S2 (centres undefined) | ? | -24% | -13% | 1% | -10%
O=C(/C=C\Nc1ccccn1)c1ccccc1 | ? | 3% | 13µM* | -36% | 5µM*
CCOC(=O)c1ccc2c(c1)N(CC(=O)Nc1ccc(C)cc1C)C(=O)c1ccccc1S2 | 7% | -1% | . | -6% | .
Cc1cc(Br)ccc1NC(=O)CNC(=O)CN(C)Cc1nc2ccccc2c(=O)[nH]1 | 1% | -4% | -30% | 0% | 13µM*
COc1ccc(C)cc1NC(=O)c1nnn(-c2c(C)cccc2C)c1C | ? | 19% | . | . | .
CC(C)CC(=O)Nc1ccc2oc(-c3cccnc3)nc2c1 | -3% | -20% | 1% | 8% | 5%
COc1ccccc1-c1nc(NCc2ccccc2)c2ccccc2n1 | . | . | ? | . | 35µM*
Cc1ccc2oc(-c3ccc(NC(=O)CC(C)C)cc3)nc2c1 | 0% | -14% | 1.1µM* | -5% | 0.28µM*
O=C(NN=Cc1cccc2ccccc12)C(=O)NN=Cc1cccc2ccccc12 | 1% | 5% | . | 8% | .
S=C(Nc1ccccc1Cl)N(Cc1ccccc1)Cc1ccccn1 | 10µM* | ? | -5%[10 µM] | 5% | 24%
CCOc1ccc(-c2nc(C)c(C(C)=O)n2O)cc1 | -4% | -2% | 25µM* | -12% | 18%
Cc1csc2ncnc(NNC(=O)c3ccc(Cl)cc3)c12 | ? | ? | 4.5µM* | 6% | 1.8µM*
Cc1nc2ccc(S(=O)(=O)CCC(=O)Nc3ccc(C)c(C)c3)cc2s1 | -15% | 1% | . | . | .
SMILES | GLP1R inv ag | GLP1R cytotox | VP16 counter | GLP1R ag | RORg inh
O=c1[nH]c2ccc(Cl)cc2c(-c2ccccc2)c1SC(=S)N1CCCCC1 | ? | ? | 7.1µM* | -5% | 5.6µM*
CCOC(=O)c1c(-c2ccccc2)csc1NC(=O)CSc1ccccc1 | ? | 10% | ? | 14% | 6%
Cc1ccc(-n2nc3c(=O)n(CCCC(=O)NCc4ccc(Cl)cc4)nc(C)c3c2C)cc1 | ? | 6% | -10% | 2% | -1%
CC(=O)c1cccc(NC(=S)NC2CCCCC2)c1 | 27% | -4% | ? | 1% | 10µM*
Cc1cc(C)n(-c2nc(SCCN(C)C)c3c4c(sc3n2)COC(C)(C)C4)n1 | ? | ? | 7.1µM* | 0% | 5µM*
CC(=O)c1ccc(-n2cc(-c3ccc(C(C)(C)C)cc3)[n+]3c2SCCC3)cc1 | ? | -19% | 11µM* | -4% | -22%
CCOc1ccc(N(CC(=O)Nc2cccc(Cl)c2)S(=O)(=O)c2c(C)noc2C)cc1 | ? | -15% | 13µM* | -2% | 16µM*
c1ccc(Cn2c(CN3CCCC3)nc3ccccc32)cc1 | ? | -10% | ? | 0% | 14µM*
CCOc1ccccc1NC(=O)Nc1ccc(Cl)cc1 | ? | 0% | ? | -14% | ?
Cc1cc(C(=O)CCl)c(C)n1CCc1ccccc1 | ? | ? | -12% | -3% | 17%
O=C(c1ccc(Cl)cc1)N1CCCCC(Sc2nnc(-c3ccc4c(c3)OCO4)o2)C1=O (centres undefined) | -12% | 8% | ? | -10% | 1.4µM*
Cc1cccc(C)c1NC(=S)NN(Cc1ccccc1)c1ccccc1 | ? | ? | ? | -2% | 5µM*
COC(=O)c1ccc2c(=O)n(CCCCCC(=O)O)c(=O)[nH]c2c1 | 2% | -2% | 16µM* | -2% | 10µM*
Cc1ccc(N2C(=O)[C@@H]3[C@H](C2=O)[C@H]2C=CC=NN2[C@@H]3C(=O)Nc2ccc(Cl)cc2)cc1 | 1% | 22% | ? | -27% | 10µM*
CCOc1ccc(NC(=O)C(=O)NCCc2ccccc2)cc1 | 7% | 0% | . | . | .
O=C(Cn1c(-c2cccs2)cc2ccccc21)NCc1ccccc1Br | ? | 11% | . | . | .
COc1cccc(C2=Nn3c(nnc3-c3cccc(OC)c3)SC2)c1 | . | . | 12% | . | 12%
COc1cccc(-c2csc(N3CCN(S(=O)(=O)c4ccc(F)cc4)CC3)n2)c1 | -14% | -5% | 1% | -5% | -25%[10 µM]
CCn1c(=S)[nH]c2cc(S(=O)(=O)N3CCCCC3)ccc21 | 26% | -12% | ? | 22% | 10µM*
C=CS(=O)(=O)O | . | . | . | -4% | .
COc1ccc(C(CCN2CCOCC2)c2c(O)cc(OC)cc2OC)cc1 (centres undefined) | 6% | -8% | 3% | -8% | -12%
CC1=C(C)C(=O)C(N2CCOCC2)=CC1=O | 1% | 6% | ? | -5% | 22µM*

Assay outcomes: PubChem, National Center for Advancing Translational Sciences (NCATS)
